Inhibition data for 20 compounds are collected here from PubChem BioAssay.

The term inhibition denotes the drop in the measured response relative to a control, in per cent.

For assay [1], the target named is Nuclear receptor coactivator 1 (Homo sapiens) (UniProt Q15788). The experiment in a line: NCOA1 GAL4-fusion reporter inhibition – cell-based, luminescence, quadruplicate, confirmation (AID 588820).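 Also: 0% = DMSO wells and 100% = gossypol 36 µM treated wells.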 The conditions noted are these: HEK293 GAL4-SRC1 luciferase reporter, at 3.6 µM, active compounds read high. In general terms: In a reporter assay the amount or activity of a reporter protein is the signal.
Chain of Nuclear receptor coactivator 1 (Homo sapiens) (Q15788 whole entry, looked up, the tested form may be a part): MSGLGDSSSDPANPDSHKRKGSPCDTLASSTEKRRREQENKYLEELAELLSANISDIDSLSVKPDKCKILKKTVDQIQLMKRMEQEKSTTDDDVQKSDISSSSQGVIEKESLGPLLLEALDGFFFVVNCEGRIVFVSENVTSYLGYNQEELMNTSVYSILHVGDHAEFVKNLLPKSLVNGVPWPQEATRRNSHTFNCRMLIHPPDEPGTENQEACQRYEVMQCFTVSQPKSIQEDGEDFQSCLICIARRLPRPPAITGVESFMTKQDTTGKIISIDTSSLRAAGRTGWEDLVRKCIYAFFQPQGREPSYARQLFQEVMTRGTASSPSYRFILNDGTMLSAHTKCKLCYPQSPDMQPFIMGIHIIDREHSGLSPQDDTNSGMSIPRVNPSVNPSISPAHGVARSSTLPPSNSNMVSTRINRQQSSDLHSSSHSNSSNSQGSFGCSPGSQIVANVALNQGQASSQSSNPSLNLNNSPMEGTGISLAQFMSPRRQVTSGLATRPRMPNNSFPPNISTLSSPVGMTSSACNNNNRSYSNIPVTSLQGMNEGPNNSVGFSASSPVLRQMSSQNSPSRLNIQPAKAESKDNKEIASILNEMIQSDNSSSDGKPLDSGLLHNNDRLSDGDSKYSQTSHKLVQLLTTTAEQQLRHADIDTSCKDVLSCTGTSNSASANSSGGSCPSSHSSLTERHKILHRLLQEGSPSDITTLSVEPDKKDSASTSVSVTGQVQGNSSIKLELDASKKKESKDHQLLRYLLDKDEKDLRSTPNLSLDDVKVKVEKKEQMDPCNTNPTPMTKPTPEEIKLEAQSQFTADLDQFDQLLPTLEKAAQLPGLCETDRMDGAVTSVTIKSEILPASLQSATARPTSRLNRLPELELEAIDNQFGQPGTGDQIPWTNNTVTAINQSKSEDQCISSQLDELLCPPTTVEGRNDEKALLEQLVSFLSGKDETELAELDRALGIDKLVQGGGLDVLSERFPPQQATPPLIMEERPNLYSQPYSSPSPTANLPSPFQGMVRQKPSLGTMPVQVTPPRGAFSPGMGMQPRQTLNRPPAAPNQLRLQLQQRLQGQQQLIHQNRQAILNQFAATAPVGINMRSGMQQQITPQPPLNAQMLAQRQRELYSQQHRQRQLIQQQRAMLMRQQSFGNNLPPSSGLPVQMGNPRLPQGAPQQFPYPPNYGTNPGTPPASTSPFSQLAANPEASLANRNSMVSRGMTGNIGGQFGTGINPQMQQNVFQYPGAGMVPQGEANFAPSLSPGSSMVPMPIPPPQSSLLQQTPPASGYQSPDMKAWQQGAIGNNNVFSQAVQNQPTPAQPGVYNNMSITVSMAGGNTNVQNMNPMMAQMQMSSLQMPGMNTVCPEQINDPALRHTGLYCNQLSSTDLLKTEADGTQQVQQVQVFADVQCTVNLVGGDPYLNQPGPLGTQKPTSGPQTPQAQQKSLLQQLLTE

The nature of assay [2]: repression of VP16-driven luciferase reporter – cell-based, luminescence, high throughput, counter-screen for SRC1 inhibitor project (AID 588824; in the data active = inhibition above about 25%). The conditions noted are these: cell-based VP16 transactivation luciferase luminescence; at 3.6 µM; active compounds read high.
The nature of assay [3]: StAR promoter reporter inhibitors, counter-screen for LRH-1 inverse agonist project, cell-based, luminescence, high throughput (AID 651611; in the data active = inhibition above about 28%). The conditions noted are these: StAR promoter luciferase reporter counterscreen, at 3.6 µM, active compounds read high.
In assay [4] the target is Nuclear receptor subfamily 5 group A member 2 (Homo sapiens) (UniProt O00482). Description: NR5A2 activity suppression in reporter cells – cell-based, luminescence, confirmation (AID 651613; in the data active = inhibition above about 42%;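 also: HEK293T cells co-transfected with LRH-1 and StAR promoter luciferase reporter; 0% = vehicle wells and 100% = parental cells lacking receptor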). The conditions noted are these: cell-based LRH-1 luciferase reporter, inverse agonism; at 3.6 µM; active compounds read high.
Chain of Nuclear receptor subfamily 5 group A member 2 (Homo sapiens) (O00482 whole entry, looked up): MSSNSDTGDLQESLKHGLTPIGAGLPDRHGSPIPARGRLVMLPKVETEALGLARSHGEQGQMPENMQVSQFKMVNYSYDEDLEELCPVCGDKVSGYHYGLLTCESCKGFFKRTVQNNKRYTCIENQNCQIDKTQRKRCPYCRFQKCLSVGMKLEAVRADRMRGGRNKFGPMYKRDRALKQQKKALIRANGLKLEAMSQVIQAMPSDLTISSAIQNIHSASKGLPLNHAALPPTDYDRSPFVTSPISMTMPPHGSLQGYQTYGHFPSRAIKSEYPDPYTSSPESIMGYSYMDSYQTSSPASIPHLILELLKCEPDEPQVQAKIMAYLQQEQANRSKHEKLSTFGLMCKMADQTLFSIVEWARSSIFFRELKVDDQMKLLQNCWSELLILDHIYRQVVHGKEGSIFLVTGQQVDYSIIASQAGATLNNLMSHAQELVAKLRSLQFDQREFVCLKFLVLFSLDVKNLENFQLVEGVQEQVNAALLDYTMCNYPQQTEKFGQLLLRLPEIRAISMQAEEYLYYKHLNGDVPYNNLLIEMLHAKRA
Assay [5] deals with Steroidogenic factor 1 (Homo sapiens) (UniProt Q13285). The experiment in a line: inverse agonism at SF1 nuclear receptor – cell-based, luminescence, high throughput, counter-screen for LRH-1 inverse agonist project (AID 651614; in the data active = inhibition above about 44%;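 also: cells cotransfected with StAR promoter reporter and SF1 expression vector; 0% = vehicle on cells with receptor and 100% = vehicle on cells lacking receptor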). The conditions noted are these: cell-based SF1 luciferase reporter, at 3.6 µM, active compounds read high. A general note: Counterscreens check selectivity or assay interference.
Chain of Steroidogenic factor 1 (Homo sapiens) (Q13285 whole entry, looked up): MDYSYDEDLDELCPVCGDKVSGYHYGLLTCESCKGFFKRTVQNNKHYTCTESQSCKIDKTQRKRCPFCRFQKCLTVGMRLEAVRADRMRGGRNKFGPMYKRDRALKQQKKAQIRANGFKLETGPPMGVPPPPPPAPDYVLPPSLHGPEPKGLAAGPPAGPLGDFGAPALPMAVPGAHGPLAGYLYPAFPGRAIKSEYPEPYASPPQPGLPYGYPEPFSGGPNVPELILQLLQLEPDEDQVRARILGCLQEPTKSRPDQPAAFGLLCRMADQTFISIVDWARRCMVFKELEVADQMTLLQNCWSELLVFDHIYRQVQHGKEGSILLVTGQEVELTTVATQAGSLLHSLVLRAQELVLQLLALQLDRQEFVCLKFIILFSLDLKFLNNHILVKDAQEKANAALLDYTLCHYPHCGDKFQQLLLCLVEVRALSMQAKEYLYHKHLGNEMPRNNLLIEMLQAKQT

The nature of assay [6]: compounds suppressing VP16-driven luciferase signal – cell-based, luminescence, high throughput, counter-screen for LRH-1 inverse agonist project (AID 651615; in the data active = inhibition above about 33%). The conditions noted are these: Gal4-VP16 luciferase reporter cells, at 3.6 µM, active compounds read high.
In assay [7] the target is Photoreceptor-specific nuclear receptor (Homo sapiens) (UniProt Q9Y5X4). The experiment in a line: retest of NR2E3-NCOR disrupting agonists – cell-based, luminescence, CHO-S two-hybrid, confirmation (AID 624378;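 active = average inhibition above a cutoff equal to the mean inhibition of all tested compounds plus one SD, cut at about 70% in these data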;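 also: 0% = DMSO in NR2E3 cells and 100% = DMSO in cells lacking NR2E3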). The conditions noted are these: CHO-S mammalian two-hybrid NR2E3-NCOR, luciferase luminescence; at 3.98 µM; active compounds read high.
Chain of Photoreceptor-specific nuclear receptor (Homo sapiens) (Q9Y5X4 whole entry, looked up): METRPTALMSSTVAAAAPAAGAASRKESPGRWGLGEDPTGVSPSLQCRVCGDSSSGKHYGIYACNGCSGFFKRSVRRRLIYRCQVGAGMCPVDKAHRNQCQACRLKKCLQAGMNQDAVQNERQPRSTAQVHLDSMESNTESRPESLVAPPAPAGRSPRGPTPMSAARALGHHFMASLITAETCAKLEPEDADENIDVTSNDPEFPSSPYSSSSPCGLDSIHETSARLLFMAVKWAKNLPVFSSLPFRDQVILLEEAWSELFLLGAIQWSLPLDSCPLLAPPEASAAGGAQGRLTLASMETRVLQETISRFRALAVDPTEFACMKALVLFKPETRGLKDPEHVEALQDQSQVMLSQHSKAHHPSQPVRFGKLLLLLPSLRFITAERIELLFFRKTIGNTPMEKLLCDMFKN
A short description of assay [8]: nonselective effects on VP16 transactivation – cell-based, luminescence, CHO-S, high throughput, counter-screen for NR2E3 agonist project, confirmation (AID 624379;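 active = mean inhibition above a cutoff equal to the average over all tested compounds plus one standard deviation, cut at about 70% in these data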;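 also: 0% = DMSO with VP16-transfected cells and 100% = DMSO with cells lacking VP16; higher means less reporter light so more repression of VP16 activity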). The conditions noted are these: CHO-S GAL4-VP16 luciferase reporter, at 3.98 µM, active compounds read high.
The nature of assay [9]: VP16-driven transactivation reporter suppression – cell-based, luminescence, HEK293, counter-screen for COUP-TFII antagonist project (AID 687007; in the data active = inhibition above about 13%). The conditions noted are these: HEK293 Gal4-VP16 luciferase reporter, at 8.5 µM, active compounds read high.
Assay [10] addresses COUP transcription factor 2 (Homo sapiens) (UniProt P24468). Description: retest of COUP-TFII reporter suppressors – cell-based, luciferase reporter, HEK293, triplicate, confirmation (AID 687008;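 active = mean inhibition over three repeats above a set limit taken from the earlier primary screen, cut at about 38% in these data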;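 also: 100% = cells given the luciferase reporter alone without the COUP-TF2 vector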). The conditions noted are these: HEK293 NGFI-A luciferase reporter, luminescence; at 8.5 µM; active compounds read high.

The structures appear in SMILES notation. A number with no mark means an inactive call. The list shows a part of the results. Active and inactive are the calls of the source.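 The calls were made as follows, unless noted: active = mean inhibition above 46.68%, the untreated control wells mean plus 3 SD; inactive = the rest.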

Chain of COUP transcription factor 2 (Homo sapiens) (P24468 whole entry, looked up): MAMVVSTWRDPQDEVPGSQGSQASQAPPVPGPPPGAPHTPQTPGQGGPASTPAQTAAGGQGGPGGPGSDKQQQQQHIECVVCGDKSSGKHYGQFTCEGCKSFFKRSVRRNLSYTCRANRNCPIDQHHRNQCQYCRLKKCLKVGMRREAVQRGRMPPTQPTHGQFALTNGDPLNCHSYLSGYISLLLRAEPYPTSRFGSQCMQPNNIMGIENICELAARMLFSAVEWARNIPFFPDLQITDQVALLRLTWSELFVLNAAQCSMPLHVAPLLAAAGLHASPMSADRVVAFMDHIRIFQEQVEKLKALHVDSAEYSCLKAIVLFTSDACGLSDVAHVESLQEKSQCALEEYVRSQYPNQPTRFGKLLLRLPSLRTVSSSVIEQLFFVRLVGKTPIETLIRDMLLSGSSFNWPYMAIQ

For the compound `CC(=O)c1cccc(NC(=O)c2ccc(CN3CCc4ccccc4C3)cc2)c1`, the inhibition in [1] is -1.99%; in [2], 9.39%.
Regarding `COc1ccc(CCNC(=O)[C@H](CCSC)NC(=O)N2CCn3c2nc2ccccc23)cc1OC`, the inhibition in assay [1] is 1.44%; in assay [2], -3.22%.
The like results for `COc1ccc(S(=O)(=O)Nc2ccc(F)c(Cl)c2)cc1OC` were, in that order, -9.19% and -10.6%.
Consider `Cc1ccc(NC(=O)CN(C(=O)N2CCN(C)CC2)S(=O)(=O)c2ccc(C)cc2)cc1`, for which the values for the inhibition in assay [1] and in assay [2] were -4.36% and -2.41%, respectively.
With `CCN(CC)C1=CC(=[N+]2CCCC2)CC(C)(C)C1`, the inhibition in [1] was -5.15%; in assay [2] it was 22.7%; in [3], 17.4%; in assay [4] it was 61.9% (active); in assay [5], 57.5% (active); in assay [6], 45.8% (active).
Turning to `CN(C)CCNc1ccc2nnn3c4ccc(O)cc4c(=O)c1c23`, the inhibition is 0.55% in assay [1]; 50.6% (active) in [2]; 47.1% (active) in assay [3]; 71.1% (active) in [4]; 71.5% (active) in assay [5]; 75.9% (active) in [6].
Consider `Cc1cc2[nH]c3c(c[n+](C)c4ccccc34)c2cc1C`, for which the inhibition is 20.9% in assay [1]; 47.8% (active) in [2]; 41.7% (active) in [3]; 100% (active) in [4]; 66.4% (active) in [5]; 84.2% (active) in assay [6].
`COc1cc(/C=N/NC(=O)NC23CC4CC(CC(C4)C2)C3)ccc1OCC(N)=O`: the inhibition was -24.7% in [1] and -17.2% in assay [2].
As to `CC(C)C(=O)NC(c1ccc(Cl)cc1Cl)c1ccc2cccnc2c1O` (centres undefined), the inhibition is 6.86% in assay [1]; 16.8% in assay [2]; 48.2% (active) in assay [3]; 35.2% in assay [4]; 41.4% in assay [5]; 47.6% (active) in [6].
Regarding `Cc1cc(C)n(-c2ccc(C(=O)Nc3ccc(S(=O)(=O)NCc4ccco4)cc3)cc2)n1`, the inhibition in assay [1] was -5.13%; in [2] it was 24.2%.
Regarding `COc1cccc(CNc2nc(NCc3cccs3)nc3ccsc23)c1`, the inhibition in assay [1] was -9.48%; in assay [2], 2.77%; in [7], 67.6%; in [8], 47.4%; in [9] it was -0.37%; in [10] it was 13.2%.
For the compound `COc1cc(C=C2CCCC(=Cc3ccc(OCC4CO4)c(OC)c3)C2=O)ccc1OCC1CO1` (centres undefined), the inhibition in assay [1] is -119%; in assay [2], 9.37%.
As for `Fc1ccc(NC(=S)N2CCCN(c3ccc(C(F)(F)F)cn3)CC2)c(F)c1`, the inhibition was -32.2% in assay [1]; 36.5% (active) in assay [2]; 26.6% in [3]; 57.6% (active) in assay [4]; 57.8% (active) in [5]; 51.6% (active) in assay [6].
For the compound `CN(C)CCNc1ccc(CO)c2sc3ccc(O)cc3c(=O)c12`, the inhibition in [1] was 44.8%; in assay [2], 39.1% (active); in assay [3] it was 77% (active); in [4], 89.5% (active); in [5] it was 75.7% (active); in assay [6], 61.2% (active).
Regarding `CCCOc1ccc(Cc2c(Cl)nc(SC)nc2NC)cc1`, the inhibition was -9.8% in assay [1]; 24.6% in assay [2]; 94.6% (active) in [7]; 85.9% (active) in [8]; 4.85% in assay [3]; 54.9% (active) in [4]. For the same compound, the inhibition in [5] is 55.9% (active); in assay [6], 35.5% (active); in assay [9], 2.67%; in [10], 44.7% (active).
For the compound `COCCn1c(SCCCC(=O)c2ccc(Br)cc2)nnc1-c1ccncc1`, the inhibition in [1] was -2.26%; in assay [2], 25.2%; in assay [3] it was 6.33%; in assay [4], 44.3% (active); in assay [5] it was 46% (active); in assay [6] it was 44.7% (active).
As to `COc1cc2c(oc(=O)c3cc(C)cc(OC)c32)c2c(C3OC(C)C(O)C(C)(O)C3O)ccc(O)c12` (centres undefined), the inhibition in [1] was -62.6%; in assay [2] it was 64.9% (active); in assay [3], 50.6% (active); in assay [4], 93.8% (active); in assay [5] it was 75.5% (active); in assay [6], 94% (active).
Take `O=C(CN1C(=O)CCC1=O)Nc1ccc(S(=O)(=O)N2CCOCC2)cc1`: the inhibition in assay [1] is -20.2%; in [2], 4.05%.
Turning to `CCOC(=O)c1c(NC(=O)C(C)N2CCN(C(=O)c3ccco3)CC2)sc2c1CCCC2` (centres undefined), the inhibition in assay [1] was 16.6%; in assay [2], 12%.
Consider `O=c1[nH]cnc2sc3c(c12)CCCCC3`, for which the inhibition is -0.67% in [1] and -2.41% in assay [2].
